Mdm2-MdmX inh – inhibitors of human Mdm2-MdmX association, primary screen, cell-based, luminescence, split luciferase, SaOS-2, uHTS | Protein Mdm4 (Homo sapiens) + E3 ubiquitin-protein ligase Mdm2 (Homo sapiens), … | SaOS-2 split-luciferase Mdm2/MdmX complementation | inhibition, % at 8 µM | 330,000 tested, 3% active | AID 485346, 2010;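 active = inhibition of at least 50% at 8 µM in the primary screen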
Jurkat NFkB inh – inhibitors of induced NF-kB luciferase reporter, primary screen, TCR NF-kB activation inhibitor project, cell-based, luminescence, uHTS | Jurkat, PMA/ionomycin-induced NF-kB luciferase reporter | inhibition, % at 4 µM | 330,000 tested, 0.53% active | AID 435003, 2010; in the data active = inhibition above about 50%
Gli-Sufu antag – Gli-Sufu pathway antagonists, primary screen, luciferase luminescence, Sufu-KO-LIGHT cells, uHTS. Sufu-KO-LIGHT fibroblasts, Gli luciferase reporter luminescence. inhibition, % at 5 µM. 340,000 tested, 0.74% active. AID 588413, 2011;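 active = inhibition above about 55%, limit read from the data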;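 also: 0% = DMSO-treated cells and 100% = wells with medium but no cells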
Beta apoptosis – inhibitors of cytokine-induced beta cell apoptosis, primary screen, luminescence. INS-1E cytokine-induced death, ATP luminescence, 48 h; percent of positive-control rescue, neutral wells zero. protection from apoptosis, % (test concentration not listed). 300,000 tested, 0.8% active;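 active = Every replicate reaches about 75%, or at least half do and their mean reaches it too, limit read from the data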;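 also: 0% = cytokine-treated negative control wells and 100% = positive control rescue; higher means more ATP so stronger rescue from cytokine killing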
697 NFkB inh – inhibitors of PMA/ionomycin-induced NF-kB reporter, 697 cells, primary screen, B-cell NF-kB inhibitor project, cell-based, luminescence, uHTS. 330,000 tested, 0.33% active. 697 B-cell NF-kB luciferase reporter, 16 h. AID 435022, 2010. inhibition, % at 4 µM; in the data active = inhibition above about 35%
Mdm2 MdmX conf – Mdm2-MdmX complex disruptors, retested hits, confirmation, luminescence, single concentration; shares compounds with Mdm2-MdmX inh; Mdm2-MdmX binding, luminescent assay; inhibition, % at 8 µM; 10,000 tested, 55% active; in the data active = inhibition above about 40%
Full FLuc ctr – full-length luciferase signal inhibition, confirmation, counter-screen for Mdm2/MdmX interaction inhibitor project, cell-based, single concentration, SaOS-2 | 6,200 tested, 77% active | inhibition, % at 8 µM | shares compounds with Mdm2-MdmX inh | AID 504607, 2011 | SaOS-2 full-length luciferase counterscreen, luminescence;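 active = mean inhibition at 8 µM reaching about 37%, which flags the compound as non-specific, limit read from the data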;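 also: p53-null SaOS-2 cells with luciferase driven by a doxycycline-inducible promoter; compound on cells about two nights before reading with doxycycline added after day one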
An asterisk follows results filed as active; x = not tested or not shown. Shown are actives, neighbours in structure and some others; about 4% of the full set was active somewhere.

SMILES | Mdm2-MdmX inh | Jurkat NFkB inh | Gli-Sufu antag | Beta apoptosis | 697 NFkB inh | Mdm2 MdmX conf | Full FLuc ctr
CC(O)CC(=O)NOCc1ccccc1 (centres undefined) | 3 | x | -1 | x | 12 | x | x
Cc1nccc(-c2cc(-c3ccc(Cl)cc3Cl)no2)n1 | -47 | -87 | -68 | x | -122 | x | x
O=C(N/N=C/c1ccc2c(c1)OCO2)c1sc2cc(Cl)ccc2c1Cl | 62* | 1 | -16 | 30 | 2 | 37 | 50*
CCCCCCSc1ccc(-c2nc3cc(C)ccn3c2NC2CCCCC2)cc1 | 51* | 7 | 0 | 6 | -11 | -2 | x
C/C=C/c1cc(CN2CCN(c3ccccc3)CC2)c(O)c(OC)c1 | 82* | -32 | 23 | 5 | -103 | 45* | 83*
CC(C)[C@]1(c2ccc(Cl)cc2)ON(c2ccccc2C(F)(F)F)C1=O | 68* | 6 | x | 2 | 19 | 34 | 56*
CCc1nc(Nc2cccc(O)c2)c2oc3ccccc3c2n1 | 36 | -4 | x | -11 | 1 | x | x
COc1ccc(C(=O)NCc2cccnc2)cc1S(=O)(=O)N1CCCc2ccccc21 | 37 | 7 | -4 | 7 | -11 | x | x
COc1ccc2c(c1)OC[C@H]1[C@H]2N2C(=O)c3cc(OC)c(OC)cc3NC(=O)[C@@]2(C)[C@H]1c1ccccc1 | 58* | 37 | 15 | 12 | -10 | 35 | x
C[C@]12c3[nH]c4cc(-c5ccco5)ccc4c3CCN1C(=O)[C@@H](CC(=O)NCC13CC4CC(CC(C4)C1)C3)C[C@@H]2C(=O)N1CCCCC1 | 78* | x | -12 | x | -7 | 12 | x
O=C(CCC1CCCN(C(=O)c2ccc3c(c2)OCO3)C1)N1CCN(c2ccccn2)CC1 (centres undefined) | -5 | 4 | 5 | 0 | -13 | x | x
Cc1c(C#N)c(NC(=O)CCl)n(Cc2ccc(F)cc2)c1C | 89* | 4 | 5 | -4 | 30 | 51* | 43*
COc1ccc(-c2cn(-c3ccccc3)c(=S)[nH]2)cc1OC | 94* | -3 | -35 | -5 | -47 | -45 | x
COc1ccc(/C=N/Nc2cc(C)nc3c(C)cccc23)cc1 | 97* | -46 | 33 | 47 | -31 | 56* | 77*
COc1ccccc1CNS(=O)(=O)c1c(C(=O)N2CCCCCC2)c(C)n(C)c1C | 9 | 6 | -14 | x | -3 | x | x
N=c1c2ccccc2nc2n1CCCCCCCCCCC2 | 59* | 22 | 25 | 97* | -60 | 24 | x
Cc1cc(C)c(S(=O)(=O)Oc2ccccc2[N+](=O)[O-])c(C)c1 | x | x | 5 | x | x | x | x
COc1ccc(-c2nc(C(=O)NCC3CCCO3)cc3c2[nH]c2ccccc23)cc1 (centres undefined) | 46 | 0 | 15 | x | 23 | x | x
O=C(Oc1ccc(Cl)c2cccnc12)c1cccc([N+](=O)[O-])c1 | -1 | 4 | -6 | 2 | -3 | x | x
N#Cc1c(Cl)nsc1NC(=O)c1ccccc1 | 76* | -15 | 30 | 78* | -27 | 52* | 71*
COc1ccc(-n2c(C)c(C(C)=O)c3cc(O)ccc32)cc1 | 93* | 50 | -14 | x | 26 | 83* | 54*
O=C(c1ccc(Cn2c(=O)[nH]c3ccccc3c2=O)cc1)N1CCN(c2ccc(Cl)cc2)CC1 | 65* | 4 | -5 | 24 | -49 | 34 | x
